This passage reports outcome results from PubChem BioAssay AID624300 (Southern Research Specialized Biocontainment Screening …, 2012).

About 360 (15%) of roughly 2,400 compounds were called active.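 How the source made its calls: active means viability falls under 70% at one or more tested concentrations, taken as toxicity; inactive means viability stays over 70% at every dose.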 A selection follows. Entries that show only a call come without a potency. Potency and affinity values are given separately.

The test can be described thus: viability loss in HeLa cells – cytotoxicity control for MgcRacGAP inhibitor project, dose response (AID 624300). The following applies: CellTiter-Glo luminescence, 24 h; series mostly up to 100 µM. (In general: Cellular ATP, detected with luciferase, serves as a proxy for viable cell number.)
On to `CCC(CC)N1CCN(C(=O)c2cccc(Cl)c2)CC1`, for which the call was inactive. Consider `COc1cc(/C(C)=N/N2CCN(c3ccccc3OC)CC2)ccc1O`, for which the outcome was inactive. Take `CN(C)C(=S)N=c1ssc(=S)n1Cc1cccnc1`: the outcome was inactive. Consider `COc1cc(/C=N/n2c(-c3cc(C)[nH]n3)n[nH]c2=S)cc(OC)c1OC`, for which the compound was called inactive. With `COc1c(-c2ccc(O)c(O)c2)oc2cc(O)cc(O)c2c1=O`, the result was inactive. As for `O=c1oc(-c2ccc(O)c(O)c2)cc2cccc(O)c12`, the entry is “inactive”; as for `CCOC(=O)c1[nH]c2ccccc2c1NC(=S)Nc1cc(C)ccc1C`, “inactive”. On to `O=C(CN1CCN(c2ccc(O)cc2)CC1)Nc1ccccc1C(=O)NCCc1ccccc1`, for which the compound was called inactive.

As to `S=c1[nH]nc(-c2ccco2)n1/N=C/c1ccc(Cl)cc1`, the compound was classed as inactive. As for `COc1cc2c(cc1OC)C1(CCCC1)C(N)=C2C#N`, the entry is “inactive”; as for `Oc1cc(O)cc(-c2cc3ccc(O)cc3o2)c1`, “inactive”.

For `COc1ccc(NC2CCCN(C(=O)C3=NNC(=O)CC3)C2)cc1` (stereo unspecified), the result was inactive. As for `N#Cc1ccccc1OCCCN1CCC(Cc2ccccc2)CC1`, the entry is “inactive”; as for `Cc1nnc(N=c2ssnc2Cl)o1`, “inactive”.

On to `COc1cc(C(C)=NNC(=O)c2ccncc2)ccc1O`, for which the result was inactive.

Consider `CCCn1c(=O)c2ccccc2n2c(SCCNCCO)nnc12`, for which the call was inactive.

As for `Cc1ccc(NCc2ccccc2O)cc1C`, the outcome was inactive. As to `O=C1OCC/C1=C\c1ccc(O)cc1`, the result was inactive. The result for `COc1cc(/C=N/NC(=O)/C(=C/c2ccccc2)CCO)ccc1O` reads “inactive”; that for `CCN(CC)CCOC(=O)c1ccc(N/C=C(/C#N)c2nc(-c3ccc4c(c3)OCO4)cs2)cc1`, “inactive”.

Turning to `COc1ccc(-c2cc(C(=O)Nc3ccc(O)cc3)c3ccccc3n2)cc1OC`, the call was inactive. The result for `Cc1cc(NC(=O)c2sc3ccccc3c2O)no1` reads “inactive”; that for `COc1cccc(C(=O)N2CCN(C3CCN(Cc4ccccc4)CC3)CC2)c1OC`, “inactive”. The result for `CCN(CC)c1ccc(NC(=O)CN2CCN(c3ccccn3)CC2)cc1` reads “inactive”; that for `O=C(/C(=C/c1cccnc1)n1ccnc1)c1ccc(Cl)cc1Cl`, “inactive”. As for `COc1cc(/C=N\NC(=O)C2CC3C=CC2C3)ccc1O` (stereo unspecified), the entry is “inactive”; as for `CCOc1cc(/C=N/NC(=O)C2CCCC2)ccc1O`, “inactive”; as for `COc1cc(/C=N/NC(=O)CC(=O)NC2CCCCC2)ccc1O`, “inactive”. For `CCOc1cc(C=NNC(=O)CCCC(=O)NN=Cc2ccc(O)c(OCC)c2)ccc1O`, the outcome was inactive. The result for `CCOc1cc(/C=N/NC(=O)c2cc(C3CC3)[nH]n2)ccc1O` reads “inactive”; that for `CCOc1cc(/C=N/NC(=O)C(OC)c2ccccc2)ccc1O` (stereo unspecified), “inactive”; that for `O=C(N/N=C/c1ccc(O)cc1)NC12CC3CC(CC(C3)C1)C2`, “inactive”. As for `COc1cc(/C=N/NC(=S)NCCN2CCOCC2)ccc1O`, the entry is “inactive”; as for `CSc1nc(O)c(/C=C2\C=Nc3ccccc32)[nH]1`, “inactive”; as for `COc1ccc(NC2CCCN(C(=O)c3ccc(C)c(N4CCNC4=O)c3)C2)cc1` (stereo unspecified), “inactive”. For the compound `CCOCCCNCC(=O)NCC1CCCCC1`, the compound was classed as inactive. Take `COc1cc(NC(=O)COC(=O)/C=C/c2ccc(O)c(OC)c2)cc(OC)c1`: the compound was called inactive. Regarding `Nc1ccc(N2CCN(c3ccccc3)CC2)c(F)c1`, the call was inactive. Turning to `O=C1CSC(=S)N1Nc1ccccc1`, the compound was called inactive.

With `Nc1ccc(N=Nc2ccc(O)cc2)c(N)n1`, the compound was called inactive.

In the case of `Cc1ccc(N2C(S)=C(C#N)C(=O)NC23CCCCC3)cc1`, the outcome was inactive. As for `Cc1cccc(-n2c(=O)c3ccccc3n3c(=S)[nH]nc23)c1C`, the entry is “inactive”; as for `COc1ccc(OCC(O)CN2CCCC2)cc1` (stereo unspecified), “inactive”. For the compound `OCCN1CCN(CC(O)COC(c2ccc(F)cc2)c2ccc(F)cc2)CC1` (stereo unspecified), the outcome was inactive. For `c1ccc(CNC23CC4CC(CC(C4)C2)C3)nc1`, the compound was called inactive. As for `COc1ccc(S(=O)(=O)N2CCC(N3CCN(Cc4ccccc4)CC3)CC2)cc1`, the entry is “inactive”.

On to `O=C(CSc1cn[nH]n1)Nc1cccc(C(=O)O)c1`, for which the result was inactive. As to `CN(CCOc1ccc(Cl)c(Cl)c1)Cc1ccccc1`, the compound was called inactive. In the case of `Cc1cc(C)c(OCCCCN(C)Cc2ccccc2)c(C)c1`, the outcome was inactive. The result for `Cc1ccc(OCCCCNC(C)(C)C)c([N+](=O)[O-])c1` reads “inactive”; that for `Cc1ccc(-n2[nH]c(=O)c3cccnc32)cc1`, “inactive”; that for `Nc1ccc(N2CCN(C(=O)c3cccs3)CC2)cc1`, “inactive”. With `COc1cc(/C=N/Nc2nc3ccccc3s2)ccc1O`, the outcome was inactive. Turning to `COc1cc(/C=C/C(=O)OCC(=O)NCCCc2ccccc2)ccc1O`, the outcome was inactive. As for `CC(=O)Nc1n[nH]c(=S)s1`, the entry is “inactive”. The result for `O=C(N/N=C/c1sc2ccccc2c1O)c1cccc2ccccc12` reads “inactive”; that for `O=C(CNC(=O)c1ccc2c(c1)OCCO2)N/N=C/c1ccc(O)cc1O`, “inactive”; that for `CN(C)/C=C1/C=C(c2ccccc2)OC1=O`, “inactive”. As to `COc1cc(/C=N/N=C2/NC(=O)C(c3ccccc3)S2)ccc1O` (stereo unspecified), the outcome was inactive. Take `O=C(CN1CCCCCC1)NN(Cc1ccccc1)c1ccccc1`: the call was inactive. As for `S=C(NCCCN1CCOCC1)Nc1ccc(Nc2ccccc2)cc1`, the entry is “inactive”; as for `Clc1ccccc1CNCc1ccc2c(c1)OCO2`, “inactive”; as for `COc1cc(CNc2ncc(-c3ccc(Br)cc3)n2C)cc(OC)c1O`, “inactive”. As for `COc1ccccc1CNc1ncc(-c2ccccc2)n1C`, the entry is “inactive”; as for `Cn1c(-c2ccccc2)cnc1NCc1ccc(-c2ccccc2)cc1`, “inactive”; as for `COc1ccc(CNc2ncc(-c3ccc(Br)cc3)n2C)cc1OC`, “inactive”. The result for `Cc1ccc(CNc2ncc(-c3ccccc3)n2C)o1` reads “inactive”; that for `O=C1c2ccccc2C(=O)N1/N=C/c1ccc(O)c(O)c1`, “inactive”; that for `COc1ccc(C(=O)CCC(=O)Nc2cc(Cl)c(O)c(Cl)c2)cc1`, “inactive”.

On to `N#CC1=C(N)NC(=S)C(C(N)=O)C1c1ccc([N+](=O)[O-])cc1` (stereo unspecified), for which the compound was classed as inactive. The result for `Cc1ccc(COC(=O)Cc2coc3cc(O)ccc23)cc1` reads “inactive”; that for `CCS(=O)(=O)c1cc([N+](=O)[O-])c(Sc2ccccc2N)s1`, “inactive”; that for `CCOc1cc(/C=N/NC(=O)NN(C)c2ncc(C(F)(F)F)cc2Cl)ccc1O`, “inactive”. For `O=C(Cc1ccc(Cl)cc1)N/N=C/c1ccc(O)c(O)c1`, the outcome was inactive. For `O=c1c(O)c(-c2ccc(O)c(O)c2)oc2cc(O)ccc12`, the compound was called inactive. As for `COC(=O)c1[nH]c2ccc(Cl)cc2c1NC(=O)Oc1ccccc1`, the entry is “inactive”; as for `Cc1cc(-c2n[nH]c(=S)n2/N=C/c2cccc(O)c2)n[nH]1`, “inactive”. As for `COc1ccc(NC2CCCN(C(=O)c3cccc(N4CCNC4=O)c3)C2)cc1` (stereo unspecified), the entry is “inactive”; as for `COc1cccc(Oc2cn[nH]c2-c2ccc(O)cc2O)c1`, “inactive”. Turning to `COc1ccc(Oc2c(-c3ccc(O)cc3O)n[nH]c2C)cc1`, the compound was classed as inactive. As for `CC1=NN(C(N)=S)C(=O)C1N=Nc1ccc(O)cc1` (stereo unspecified), the entry is “inactive”; as for `O=C(O)c1ccc2c(c1)[C@@H]1C=CC[C@@H]1[C@H](c1ccccn1)N2`, “inactive”. For the compound `CCN(CC)c1ccc(NC(=O)CNCc2ccccc2Cl)c(C)c1`, the call was inactive. Consider `COc1ccc(CNc2ncc(-c3ccccc3)n2C)c(OC)c1OC`, for which the compound was classed as inactive. Regarding `COc1ccc(CNc2ncc(-c3ccc(F)cc3)n2C)cc1OC`, the compound was classed as inactive. As for `CCN1C(=O)c2ccc(C(=O)Nc3ccc(O)cc3C)cc2C1=O`, the entry is “inactive”. The result for `CCn1nc(CC(C)C)cc1C(=O)N1CCCC(Nc2ccc(OC)cc2)C1` (stereo unspecified) reads “inactive”.

On to `CN1CCc2c1nc1ccccc1c2NC(=O)CN1CCCC1`, for which the outcome was inactive. In the case of `CC(C)NCC(=O)Nc1c2c(nc3ccccc13)CCC2`, the result was inactive.

As for `Cc1sc2c3ccsc3ccc2[n+]1C`, the result was inactive.

As to `CC(C)(C)N(Cc1ccc2c(c1)OCO2)C(=O)/C=C\S(=O)c1ccccc1` (stereo unspecified), the compound was classed as inactive. For `COc1ccc(C2NC(=O)C(C#N)=C(S)N2c2cccc(C)c2)cc1OC` (stereo unspecified), the call was inactive. As for `CN(C)CCO/N=C(\c1ccc(Br)cc1)c1cccnc1`, the entry is “inactive”; as for `COC(=O)c1ccc(NCc2c(O)ccc(O)c2Br)cc1Cl`, “inactive”; as for `COC(=O)c1ccc(C(=O)OCCCc2nc3ccc(N)cc3[nH]2)cc1`, “inactive”. As for `CCOC(=O)c1[nH]c2ccccc2c1NC(=S)Nc1cccc(C)c1C`, the entry is “inactive”.

Turning to `Cc1ccc(-c2n[nH]c(=S)n2/N=C/c2ccc(C(=O)O)cc2)cc1`, the result was inactive. The result for `COc1ccc2cc(OCC(=O)NNC(=O)Nc3ccc(F)cc3)ccc2c1` reads “inactive”. The result for `Oc1ccc(CCc2ccccn2)cc1` reads “inactive”.

In the case of `CC(=O)NC(Cc1ccccc1)C(=O)Oc1ccc2ccccc2c1` (stereo unspecified), the compound was classed as inactive. The result for `CN1C(=O)/C(=C/C=C2/CCCN2C)N(C)C1=S` reads “inactive”; that for `Cc1nc(Nc2ccc(O)cc2)c2c3c(sc2n1)CCCC3`, “inactive”. The result for `Oc1ccc(Nc2ncnc3ccccc23)cc1` reads “inactive”.

As to `Cc1cccc(Nc2c(-c3ccc(O)cc3)nc3ncccn23)c1`, the compound was called inactive. On to `COc1ccc(/C=N/N2CCN(C)CC2)cc1O`, for which the result was inactive.

Regarding `O=c1nc2s/c(=C\c3ccc(-c4ccccc4[N+](=O)[O-])o3)c(=O)n2nc1-c1ccccc1`, the compound was called inactive. Consider `CC1=NOC(=O)/C1=C\c1ccc(-c2ccc(Cl)c(C(=O)O)c2)o1`, for which the compound was classed as inactive. Regarding `C=CCn1c(SCC(=O)Nc2ccc(N(C)C)cc2)nnc1-c1cccc(C)c1`, the call was inactive.

As for `COc1ccc(NC2CCCN(C(=O)CCC3=NNC(=O)CC3)C2)cc1` (stereo unspecified), the result was inactive.

With `COc1ccc(N2CCN(S(=O)(=O)c3c(C)nc4scc(C)n4c3=O)CC2)cc1`, the call was inactive. As for `N/N=C(\Cc1cscn1)c1ccc(O)cc1O`, the entry is “inactive”; as for `O=C(CN1CCN(c2ccc(O)cc2)CC1)Nc1ccc2c(c1)OCCCO2`, “inactive”. As for `Nc1nc2c(s1)CCc1ccccc1-2`, the call was inactive.

As to `COc1ccc2c(C)cc3n[nH]c(=S)n3c2c1`, the compound was classed as inactive. As for `NNc1ccc([N+](=O)[O-])c2[nH][nH]c(=O)c12`, the entry is “inactive”; as for `COc1cc(/C=N/Nc2cc(C)nc(NS(=O)(=O)c3ccccc3)n2)ccc1O`, “inactive”; as for `CCN(CC)c1ccc(/C=N/Nc2nc(C)cc(C)n2)c(O)c1`, “inactive”. In the case of `Oc1ccc(C=NNc2nc3ccccc3s2)c(O)c1`, the call was inactive. The result for `Cc1nc2ccccc2nc1N/N=C/c1ccc(O)cc1` reads “inactive”. As for `CN(C)c1ccc(/C=N\Nc2ccccn2)cc1`, the entry is “inactive”; as for `COc1ccc(-c2cnnc(N/N=C/c3ccc(O)c(O)c3)n2)cc1`, “inactive”.
